Seven compounds from PubChem BioAssay (Tox21) can be followed below.

Assay [1] can be described thus: qHTS assay to identify small molecule agonists of the constitutive androstane receptor (CAR) signaling pathway - cell viability counter screen (AID 1224836). Also: nearly all actives have a fitted effect of over 45% in size. Also: potency is read from the fitted curve at half-maximal effect. Summed up:
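Fluorescence from CellTiter-Fluor indicates live cells after 23 h exposure. The human hepatoma line expresses hCAR and a CYP2B6-2.2kb reporter. Incubation medium contains 0.75 uM PK11195 (final).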
For orientation: qHTS replaces the single test concentration by a dilution series.

Assay [2] can be described thus: qHTS assay to identify small molecule antagonists of the constitutive androstane receptor (CAR) signaling pathway - cell viability counter screen (AID 1224837). Also: nearly all actives have a fitted effect of over 45% in size. Also: potency is read from the fitted curve at half-maximal effect. An outline of the steps:
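Viability was measured with CellTiter-Fluor in a HepG2 line carrying stably transfected hCAR and a CYP2B6-2.2kb construct. Cells were exposed for 23 hr at 37 C to 15 compound concentrations with 50 nM CITCO as agonist.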

The nature of assay [3]: qHTS assay to identify small molecule antagonists of the estrogen related receptor signaling pathway with the pleiotropic PPARgamma coactivator (PGC) from Tox21 10K library - cell viability counter screen (AID 1224840; active = well fitted cell-killing curve with a large enough effect in the repeat runs, not every such curve was filed as active; also: nearly all actives have a fitted effect of over 40% in size; also: potency is read from the fitted curve at half-maximal effect). Summed up: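 Multiplexed viability counter screen in the PGC/ERR cell line: cells treated with DMSO-dissolved compounds for 17.5 hours at 37 C, then viability measured as CellTiter-Fluor fluorescence.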

The target in assay [4] is Thyrotropin receptor (Homo sapiens) (UniProt P16473). Description: qHTS assay to identify small molecule agonists of the thyroid stimulating hormone receptor (TSHR) signaling pathway (AID 1224843; calls by dose curve; also: % is scaled to controls: 0 for no effect and ±100 for the full control effect; nearly all actives have a fitted effect of over 45% in size). An outline of the steps:
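Compounds are titrated over 15 concentrations, in triplicate, onto TSHR-HEK293 cells seeded at 800/well. Plates sit 30 min at room temperature before cAMP-d2 and anti-cAMP cryptate are added; signal is read after a further hour.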

A short description of assay [5]: qHTS assay to identify small molecule agonists of the hypoxia (HIF-1) signaling pathway - cell viability counter screen (AID 1224844; calls by dose curve; also: nearly all actives have a fitted effect of over 50% in size; also: potency is read from the fitted curve at half-maximal effect). Summed up:
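Cytotoxicity was measured in parallel with the HRE-driven beta-lactamase readout: after 17 hrs of compound exposure at 37C, HRE-bla ME-180 cells received CellTiter-Glo and luminescence was recorded 30 min later.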

A short description of assay [6]: qHTS assay to identify small molecule agonists of H2AX (AID 1224845; active = well fitted activation curve with a large enough effect in the signal ratio in the repeat runs, not every such curve was filed as active; the % refers to the signal ratio; also: % is scaled to controls: 0 for no effect and ±100 for the full control effect). An outline of the steps: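 Wild-type CHO-K1 cells plated overnight, then exposed 3 hr at 37C to compounds at 15 concentrations (0.76% DMSO). Lysed, then HTRF anti-pH2AX(S139)-cryptate/anti-H2AX-d2 detection after 24 hr at room temperature; emissions 665 and 620 nm.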
Assay [7] in a line: qHTS assay to identify small molecule agonists of the hypoxia (HIF-1) signaling pathway (AID 1224846; active = well fitted activation curve with a large enough effect in the signal ratio in the repeat runs, not every such curve was filed as active; the % refers to the signal ratio; also: % is scaled to controls: 0 for no effect and ±100 for the full control effect). Summed up: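 Compounds from the Tox21 10K library, dissolved in DMSO, are tested for induction of a hypoxia response element–controlled beta-lactamase reporter in ME-180 cells. Exposure lasts 17 hrs at 37C after a 5 hr settling period, followed by CCF4-AM FRET substrate.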
Assay [8] in a line: qHTS assay to identify small molecule agonists of H2AX - cell viability counter screen (AID 1224847; calls by dose curve; also: nearly all actives have a fitted effect of over 30% in size; also: potency is read from the fitted curve at half-maximal effect). An outline of the steps:
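Viability of CHO-K1 (wild type) cells after 3 hr compound exposure was measured by CellTiter-Glo luminescence.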

Assay [9] is described as follows: qHTS RealTime-Glo MT Cell Viability Assay in HepG2 cells - 24 hour (AID 1224867). Also: nearly all actives have a fitted effect of over 50% in size. Also: potency is read from the fitted curve at half-maximal effect. An outline of the steps: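 qHTS, HepG2, 600 cells/well, RealTime-Glo (NanoLuc + prosubstrate) added with cells; 5 h preincubation; DMSO compound addition; 37 C; luminescence at 0/8/16/24/32/40 h.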
Assay [10] in a line: qHTS RealTime-Glo MT Cell Viability Assay in HEK293 cells - 32 hour (AID 1224868). Also: nearly all actives have a fitted effect of over 50% in size. Also: potency is read from the fitted curve at half-maximal effect. An outline of the steps:
(§1)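 Assay medium contained NanoLuc luciferase plus cell-permeant prosubstrate, added with HEK293 cells at 600 cells/well. After 5 h at 37 C/5% CO2 compounds were added; plates stayed at 37 C for 40 h with serial luminescence reads.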

The nature of assay [11]: A CellTox Green Cytotoxicity Assay to monitor cytotoxicity in HEK293 cells - 0 hour (AID 1224869). Also: % is scaled to controls: 0 for no effect and ±100 for the full control effect; nearly all actives have a fitted effect of over 50% in size. Summed up: (§2)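 Cells (HEK293, 600/well) and dye reagent are dispensed together. After 5 h at 37 C, 23 nL compound is pinned in. Plates stay at 37 C for 40 h with fluorescence read at 0h, 8h, 16h, 24h, 32h and 40h.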
Assay [12] can be described thus: qHTS RealTime-Glo MT Cell Viability Assay in HepG2 cells - 40 hour (AID 1224870). Also: nearly all actives have a fitted effect of over 50% in size. Also: potency is read from the fitted curve at half-maximal effect. Summed up: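 HepG2 cells mixed with RealTime-Glo MT reagents (NanoLuc plus cell-permeant prosubstrate) were seeded at 600 cells/well, incubated 5 h at 37 C/5% CO2, then pinned with compounds in DMSO; nonlytic luminescence tracked viability during 40 h treatment.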
Assay [13] can be described thus: A CellTox Green Cytotoxicity Assay to monitor cytotoxicity in HEK293 cells - 40 hour (AID 1224871). Also: nearly all actives have a fitted effect of over 45% in size. Also: potency is read from the fitted curve at half-maximal effect. Summed up:
as §2

Assay [14] in a line: qHTS RealTime-Glo MT Cell Viability Assay in HEK293 cells - 16 hour (AID 1224872). Also: nearly all actives have a fitted effect of over 50% in size. Also: potency is read from the fitted curve at half-maximal effect. An outline of the steps:
as §1

For assay [15], the target named is Nuclear receptor subfamily 1 group I member 3 (Homo sapiens) (UniProt Q14994). The assay can be described thus: qHTS assay to identify small molecule antagonists of the constitutive androstane receptor (CAR) signaling pathway (AID 1224838).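 Also: HepG2 cells stably expressing hCAR with CYP2B6 luciferase reporter stimulated by CITCO; potency is read from the fitted curve at half-maximal effect; nearly all actives have a fitted effect of over 40% in size.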 An outline of the steps:
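Antagonist mode used CITCO at a final 50 nM to activate CAR in human hepatoma HepG2 cells carrying stable hCAR and a 2.2 kb CYP2B6 promoter-luciferase construct. Compounds were tested at 15 concentrations over 24 h, with luminescence as the end point.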

Assay [16] shares this target. The assay can be described thus: qHTS assay to identify small molecule agonists of the constitutive androstane receptor (CAR) signaling pathway (AID 1224839). Also: % is scaled to controls: 0 for no effect and ±100 for the full control effect; nearly all actives have a fitted effect of over 15% in size. An outline of the steps: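 Stable hCAR/CYP2B6-2.2kb HepG2 line in DMEM with 10% FBS; compounds (15 concentrations) and 0.75 uM PK11195 final, 24 h at 37 C/5% CO2, then ONE-Glo luminescence after 30 min.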
Assay [17] is described as follows: qHTS assay to identify small molecule agonists of the estrogen related receptor signaling pathway with the pleiotropic PPARgamma coactivator (PGC) from Tox21 10K library (AID 1224842). Also: % is scaled to controls: 0 for no effect and ±100 for the full control effect; nearly all actives have a fitted effect of over 15% in size. Summed up:
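PGC/ERR reporter cells (NTP line) were seeded 2,000 per well, rested 6 h at 37 C/5% CO2, then pin-dosed with compounds in DMSO for 18 h at 37 C; luciferase read by One-Glo luminescence after 30 min at room temperature.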

A short description of assay [18]: qHTS assay to identify small molecule antagonists of the estrogen related receptor (ERR) signaling pathway from Tox21 library (AID 1224848). Also: nearly all actives have a fitted effect of over 50% in size. Also: potency is read from the fitted curve at half-maximal effect. Summed up:
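First, 2,000 ERR cells per well were plated and held 6 h at 37 C/5% CO2. Next, compounds in DMSO were pinned in and left 18 h at 37 C. Finally, ONE-Glo was added and luminescence read after 30 min at room temperature.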

Assay [19] can be described thus: qHTS assay to identify small molecule agonists of the estrogen related receptor (ERR) signaling pathway from Tox21 library (AID 1224849; calls by dose curve; also: % is scaled to controls: 0 for no effect and ±100 for the full control effect; nearly all actives have a fitted effect of over 15% in size). The following applies: ERR reporter cell line, ONE-Glo luciferase, 18 h; at 92.4 µM (top of the series) unless noted. Summed up: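 Cells carrying the ERR reporter were plated and allowed to settle for 6 h, exposed to library compounds for 18 h at 37 C, then lysed with ONE-Glo and luminescence measured.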

Assay [20] is described as follows: qHTS assay to identify small molecule antagonists of the estrogen related receptor signaling pathway with the pleiotropic PPARgamma coactivator (PGC) from Tox21 10K library (AID 1224841; call rule not given here; also: potency is read from the fitted curve at half-maximal effect). An outline of the steps:
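Steps: plate 2,000 PGC/ERR cells per well; incubate 6 h at 37 C with 5% CO2; transfer compounds from DMSO stocks by pin tool; incubate 18 h at 37 C; add One-Glo; measure luminescence 30 min later.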

Molecules are shown by their SMILES. A number with no mark means an inactive call. Inconclusive results are not listed. Active and inactive are the calls of the source. Unless noted, calls follow the shape of the dose curve; as a rule, active = well fitted curve in the direction sought with a large enough effect in the repeat runs; inconclusive = weak or mixed curves; inactive = no such curve, though single readings can be large; an effect the other way counts as inactive or inconclusive.

Thyrotropin receptor (Homo sapiens), sequence (P16473 whole entry, looked up): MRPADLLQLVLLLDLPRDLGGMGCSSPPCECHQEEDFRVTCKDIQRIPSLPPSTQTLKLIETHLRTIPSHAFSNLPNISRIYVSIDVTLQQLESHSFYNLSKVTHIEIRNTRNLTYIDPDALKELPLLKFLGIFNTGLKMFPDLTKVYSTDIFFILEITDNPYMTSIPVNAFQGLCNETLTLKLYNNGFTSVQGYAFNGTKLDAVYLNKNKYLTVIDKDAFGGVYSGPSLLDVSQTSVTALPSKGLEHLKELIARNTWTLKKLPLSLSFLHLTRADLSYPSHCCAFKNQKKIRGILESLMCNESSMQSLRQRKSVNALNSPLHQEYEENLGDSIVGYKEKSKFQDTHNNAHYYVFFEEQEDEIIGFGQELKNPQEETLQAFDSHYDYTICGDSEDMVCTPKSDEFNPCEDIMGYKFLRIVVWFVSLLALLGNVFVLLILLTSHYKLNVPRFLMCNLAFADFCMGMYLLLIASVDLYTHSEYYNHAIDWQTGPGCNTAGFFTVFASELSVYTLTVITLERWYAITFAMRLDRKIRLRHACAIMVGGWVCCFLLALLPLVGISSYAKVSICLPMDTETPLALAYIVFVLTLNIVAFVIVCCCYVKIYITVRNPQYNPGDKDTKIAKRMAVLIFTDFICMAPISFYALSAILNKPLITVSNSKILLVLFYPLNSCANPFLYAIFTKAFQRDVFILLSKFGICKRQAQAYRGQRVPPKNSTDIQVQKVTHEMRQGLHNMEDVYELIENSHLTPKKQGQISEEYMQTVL
Nuclear receptor subfamily 1 group I member 3 (Homo sapiens), sequence (Q14994 whole entry, looked up): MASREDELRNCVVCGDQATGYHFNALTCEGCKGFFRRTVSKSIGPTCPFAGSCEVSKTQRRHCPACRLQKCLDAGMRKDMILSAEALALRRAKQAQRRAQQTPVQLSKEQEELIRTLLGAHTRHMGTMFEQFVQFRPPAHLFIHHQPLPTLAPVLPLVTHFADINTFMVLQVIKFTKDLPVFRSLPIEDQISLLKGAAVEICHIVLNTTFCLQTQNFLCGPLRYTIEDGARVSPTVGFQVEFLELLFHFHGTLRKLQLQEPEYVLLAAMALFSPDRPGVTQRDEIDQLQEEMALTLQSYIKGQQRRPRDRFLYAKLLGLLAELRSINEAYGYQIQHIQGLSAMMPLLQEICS

For the compound `CCCCCOC(=O)CCCC`, the Potency result in [1], in assay [2], in assay [3], in [4], in assay [5] and in assay [6] was “inactive” throughout. The Potency entry in [7], in assay [8], in [9], in [10], in assay [11] and in [12] was “inactive” in each case. Moreover, the Potency entry in assay [13] and in assay [14] was “inactive” each time.

As to `CC(C)(C)c1ccc(C(=O)O)cc1`, the Potency result in assay [1], in assay [2], in assay [3], in assay [4], in [5] and in assay [6] was “inactive” each time. The Potency result in assay [7], in [8], in assay [9], in assay [10], in assay [11] and in assay [12] was “inactive” each time. The Potency result in assay [13] and in assay [14] was “inactive” each time.

`O=[N+]([O-])c1cc([N+](=O)[O-])c2ccc(S(=O)(=O)O)cc2c1O`: the Potency in assay [1] was 27.1 µM (active); in assay [2] it was 24.2 µM (active); in assay [3], 24.2 µM (active). For the same compound, the Potency result in assay [5], in assay [8], in [9], in assay [10], in [11] and in [13] was “inactive” each time. In assay [14], the Potency result was “inactive”.

For the compound `Cc1cc(O)c2ccccc2c1O`, the Potency result in [1], in assay [16], in assay [3], in assay [17], in assay [4] and in [11] was “inactive” in each case. In addition, the Potency in assay [15] is 16.8 µM (active); in [5], 13.4 µM (active); in [8], 5.52 µM (active); in assay [18], 13.3 µM (active); in assay [9], 13.4 µM (active); in assay [10] it was 8.49 µM (active). Moreover, the results for the Potency in [12], in assay [13] and in assay [14] were 13.4 µM (active), 9.52 µM (active) and 7.56 µM (active), respectively. For the same compound, the activity change, positive = activation in assay [19] was -47.1% [at 42.5 µM].

As to `CCCCCCCCCCC=O`, the Potency entry in assay [1], in [2], in assay [3], in assay [20], in assay [17] and in [4] was “inactive” in each case. Besides, the Potency result in assay [5], in [6], in assay [7], in [8], in assay [18] and in assay [9] was “inactive” in each case. Also, the Potency result in assay [11], in assay [12], in assay [13] and in assay [14] was “inactive” in each case. For the same compound, in assay [19], the activity change, positive = activation was 0.203%.

For the compound `[Cl][Au]([Cl])[Cl]`, the Potency in assay [1] is 7.7 µM (active); in assay [2], 3.86 µM (active); in assay [3], 7.7 µM (active); in [20], 1.72 µM (active); in assay [5], 3.89 µM (active); in [18], 3.06 µM (active). The Potency in assay [9] was 9.77 µM (active); in [12] it was 8.71 µM (active); in assay [13], 21.9 µM (active); in assay [14], 4.9 µM (active). The Potency result in assay [17], in [8] and in assay [11] was “inactive” throughout. The activity change, positive = activation in [19] is -67.4%.

For `CC(C)OC(=O)c1cc2c(OCC(O)CNC(C)(C)C)cccc2[nH]1` (configuration not stated), the Potency entry in assay [1], in [2], in assay [3], in assay [5], in assay [6] and in assay [7] was “inactive” throughout. Moreover, the Potency result in assay [8], in [9], in [11] and in assay [12] was “inactive” throughout. For the same compound, the Potency in assay [10] is 9.52 µM (active); in [14] it was 4.77 µM (active).
